Source: ChEMBL document CHEMBL2218924, “A broad activity screen in support of a chemogenomic map for kinase signalling research and drug discovery” (Biochem J, 2013)

Key:
[1] = biological target: Tyrosine-protein kinase SYK (Homo sapiens) (UniProt P43405); settings: at 10 µM
[2] = biological target: T1, Mitogen-activated protein kinase kinase kinase 7 (Homo sapiens) (UniProt O43318); settings: at 1 µM
T1 sequence (whole entry): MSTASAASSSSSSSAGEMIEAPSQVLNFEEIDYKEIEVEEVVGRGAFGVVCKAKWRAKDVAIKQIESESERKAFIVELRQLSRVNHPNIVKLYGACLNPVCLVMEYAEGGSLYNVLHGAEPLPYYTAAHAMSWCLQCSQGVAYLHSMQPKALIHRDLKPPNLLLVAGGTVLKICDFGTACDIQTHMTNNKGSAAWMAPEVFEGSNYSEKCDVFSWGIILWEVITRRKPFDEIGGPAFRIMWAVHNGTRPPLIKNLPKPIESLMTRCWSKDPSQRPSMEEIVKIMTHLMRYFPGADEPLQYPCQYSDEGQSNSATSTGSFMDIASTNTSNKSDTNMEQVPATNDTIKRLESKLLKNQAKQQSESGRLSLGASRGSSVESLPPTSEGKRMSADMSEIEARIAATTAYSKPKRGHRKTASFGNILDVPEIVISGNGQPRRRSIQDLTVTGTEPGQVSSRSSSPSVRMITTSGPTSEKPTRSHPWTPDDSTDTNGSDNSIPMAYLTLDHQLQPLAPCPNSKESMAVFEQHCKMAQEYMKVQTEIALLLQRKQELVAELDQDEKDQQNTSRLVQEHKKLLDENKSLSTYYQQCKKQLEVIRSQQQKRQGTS

[3] = biological target: T1, Mitogen-activated protein kinase kinase kinase 7 (Homo sapiens); settings: at 10 µM
[4] = biological target: T2, Serine/threonine-protein kinase TAO1 (Homo sapiens) (UniProt Q7L7X3); settings: at 1 µM
T2 sequence (whole entry): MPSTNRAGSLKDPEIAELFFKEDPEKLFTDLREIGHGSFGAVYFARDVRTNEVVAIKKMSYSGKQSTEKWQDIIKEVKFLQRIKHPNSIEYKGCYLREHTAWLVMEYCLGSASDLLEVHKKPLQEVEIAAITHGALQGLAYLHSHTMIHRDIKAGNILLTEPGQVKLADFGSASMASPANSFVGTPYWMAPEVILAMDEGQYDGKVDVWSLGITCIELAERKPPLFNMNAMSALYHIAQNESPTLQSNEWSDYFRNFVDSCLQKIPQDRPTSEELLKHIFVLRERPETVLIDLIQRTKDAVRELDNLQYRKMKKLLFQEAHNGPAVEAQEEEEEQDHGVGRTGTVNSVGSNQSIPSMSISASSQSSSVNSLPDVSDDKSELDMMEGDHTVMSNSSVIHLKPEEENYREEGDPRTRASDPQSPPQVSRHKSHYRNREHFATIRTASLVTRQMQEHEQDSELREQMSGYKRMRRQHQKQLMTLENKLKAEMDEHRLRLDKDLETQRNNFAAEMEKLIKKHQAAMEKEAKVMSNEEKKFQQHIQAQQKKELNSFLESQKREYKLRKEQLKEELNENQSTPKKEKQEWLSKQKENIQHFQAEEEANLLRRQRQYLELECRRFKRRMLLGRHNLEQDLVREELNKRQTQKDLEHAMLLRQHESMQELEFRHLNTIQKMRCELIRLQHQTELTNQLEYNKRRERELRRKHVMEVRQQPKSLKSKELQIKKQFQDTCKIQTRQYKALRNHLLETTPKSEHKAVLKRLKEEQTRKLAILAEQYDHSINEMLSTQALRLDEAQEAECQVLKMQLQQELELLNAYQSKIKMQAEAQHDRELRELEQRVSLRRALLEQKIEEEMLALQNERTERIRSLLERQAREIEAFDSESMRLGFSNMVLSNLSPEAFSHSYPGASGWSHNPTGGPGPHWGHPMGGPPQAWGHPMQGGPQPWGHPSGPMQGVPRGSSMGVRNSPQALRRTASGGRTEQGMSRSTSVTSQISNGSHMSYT

[5] = biological target: T2, Serine/threonine-protein kinase TAO1 (Homo sapiens); settings: at 10 µM
[6] = biological target: T3, Serine/threonine-protein kinase TAO2 (Homo sapiens) (UniProt Q9UL54); settings: at 1 µM
T3 sequence (whole entry): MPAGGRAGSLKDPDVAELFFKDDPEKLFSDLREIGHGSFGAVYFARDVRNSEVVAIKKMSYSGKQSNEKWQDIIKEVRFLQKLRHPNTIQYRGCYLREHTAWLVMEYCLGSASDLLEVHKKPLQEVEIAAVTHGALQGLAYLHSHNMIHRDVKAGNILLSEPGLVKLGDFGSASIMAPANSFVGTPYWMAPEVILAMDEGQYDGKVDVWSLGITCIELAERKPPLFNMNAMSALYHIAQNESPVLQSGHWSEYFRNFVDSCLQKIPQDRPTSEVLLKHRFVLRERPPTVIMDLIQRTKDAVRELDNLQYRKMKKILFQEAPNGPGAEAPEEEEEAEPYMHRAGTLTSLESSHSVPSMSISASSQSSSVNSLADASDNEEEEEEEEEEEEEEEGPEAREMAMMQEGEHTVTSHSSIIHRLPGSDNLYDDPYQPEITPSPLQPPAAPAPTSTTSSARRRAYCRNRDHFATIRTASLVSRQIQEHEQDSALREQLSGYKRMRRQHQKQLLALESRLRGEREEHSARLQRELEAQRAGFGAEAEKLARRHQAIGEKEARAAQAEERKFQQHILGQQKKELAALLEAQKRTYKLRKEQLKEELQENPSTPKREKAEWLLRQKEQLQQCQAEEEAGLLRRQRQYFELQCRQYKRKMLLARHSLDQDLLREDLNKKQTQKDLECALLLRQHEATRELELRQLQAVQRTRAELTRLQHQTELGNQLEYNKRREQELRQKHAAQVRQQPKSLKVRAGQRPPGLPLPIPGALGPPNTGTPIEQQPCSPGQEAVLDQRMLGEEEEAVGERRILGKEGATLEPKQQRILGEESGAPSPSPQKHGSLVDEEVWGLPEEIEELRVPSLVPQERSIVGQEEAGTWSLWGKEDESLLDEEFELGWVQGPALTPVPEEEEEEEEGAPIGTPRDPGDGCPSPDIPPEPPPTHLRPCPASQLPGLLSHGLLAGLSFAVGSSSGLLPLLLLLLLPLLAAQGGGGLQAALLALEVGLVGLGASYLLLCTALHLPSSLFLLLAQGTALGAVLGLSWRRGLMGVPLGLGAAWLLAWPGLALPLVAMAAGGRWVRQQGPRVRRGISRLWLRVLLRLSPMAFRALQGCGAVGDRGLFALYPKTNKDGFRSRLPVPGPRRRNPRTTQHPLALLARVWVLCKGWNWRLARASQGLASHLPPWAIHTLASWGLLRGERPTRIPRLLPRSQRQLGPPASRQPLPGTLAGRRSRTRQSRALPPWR

[7] = biological target: T3, Serine/threonine-protein kinase TAO2 (Homo sapiens); settings: at 10 µM
[8] = biological target: T4, Serine/threonine-protein kinase TAO3 (Homo sapiens) (UniProt Q9H2K8); settings: at 1 µM
T4 sequence (whole entry): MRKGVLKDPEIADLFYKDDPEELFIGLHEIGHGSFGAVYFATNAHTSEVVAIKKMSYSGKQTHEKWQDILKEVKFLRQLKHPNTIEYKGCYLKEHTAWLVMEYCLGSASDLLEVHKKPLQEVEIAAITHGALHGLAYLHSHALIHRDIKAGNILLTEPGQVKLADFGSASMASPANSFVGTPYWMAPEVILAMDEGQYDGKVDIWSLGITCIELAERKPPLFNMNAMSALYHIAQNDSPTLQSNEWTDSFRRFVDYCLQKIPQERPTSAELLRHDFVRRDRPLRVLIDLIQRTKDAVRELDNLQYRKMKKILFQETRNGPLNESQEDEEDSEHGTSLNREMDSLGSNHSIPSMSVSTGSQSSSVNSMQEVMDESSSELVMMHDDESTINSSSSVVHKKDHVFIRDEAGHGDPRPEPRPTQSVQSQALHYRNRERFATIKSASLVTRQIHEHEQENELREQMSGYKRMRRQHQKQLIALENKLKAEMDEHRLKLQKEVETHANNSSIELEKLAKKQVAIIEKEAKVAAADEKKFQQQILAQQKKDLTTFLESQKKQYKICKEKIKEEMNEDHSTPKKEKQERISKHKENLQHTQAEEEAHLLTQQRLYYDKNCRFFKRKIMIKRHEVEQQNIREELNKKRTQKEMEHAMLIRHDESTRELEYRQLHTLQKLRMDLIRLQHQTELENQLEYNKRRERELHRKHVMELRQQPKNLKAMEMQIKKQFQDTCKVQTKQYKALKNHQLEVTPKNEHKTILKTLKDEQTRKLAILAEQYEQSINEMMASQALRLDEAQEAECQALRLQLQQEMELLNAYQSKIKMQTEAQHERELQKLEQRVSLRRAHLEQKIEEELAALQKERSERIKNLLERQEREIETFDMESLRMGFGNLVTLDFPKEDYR

[9] = biological target: T4, Serine/threonine-protein kinase TAO3 (Homo sapiens); settings: at 10 µM
[10] = biological target: T5, Serine/threonine-protein kinase TBK1 (Homo sapiens) (UniProt Q9UHD2); settings: at 1 µM
T5 sequence (whole entry): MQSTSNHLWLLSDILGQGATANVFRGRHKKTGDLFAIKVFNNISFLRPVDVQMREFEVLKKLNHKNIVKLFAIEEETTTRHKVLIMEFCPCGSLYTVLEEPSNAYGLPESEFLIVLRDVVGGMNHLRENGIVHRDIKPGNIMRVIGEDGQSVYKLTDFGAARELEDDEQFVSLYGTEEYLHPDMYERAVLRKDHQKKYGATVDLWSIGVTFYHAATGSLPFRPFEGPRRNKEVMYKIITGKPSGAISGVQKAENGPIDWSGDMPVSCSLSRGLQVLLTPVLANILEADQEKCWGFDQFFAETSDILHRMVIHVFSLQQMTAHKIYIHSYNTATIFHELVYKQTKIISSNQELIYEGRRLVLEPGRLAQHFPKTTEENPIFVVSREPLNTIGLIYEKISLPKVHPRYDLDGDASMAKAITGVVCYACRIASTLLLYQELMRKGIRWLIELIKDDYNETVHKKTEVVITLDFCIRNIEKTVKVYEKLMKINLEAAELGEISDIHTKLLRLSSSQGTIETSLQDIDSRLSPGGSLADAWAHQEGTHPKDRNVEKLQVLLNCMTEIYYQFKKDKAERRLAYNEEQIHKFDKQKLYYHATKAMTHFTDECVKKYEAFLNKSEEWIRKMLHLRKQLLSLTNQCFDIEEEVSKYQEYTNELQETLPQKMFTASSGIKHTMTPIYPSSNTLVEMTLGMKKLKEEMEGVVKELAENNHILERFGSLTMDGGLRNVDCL

Compound: COc1ccc(S(=O)(=O)N(CCO)c2ccccc2CN(C)C/C=C/c2ccc(Cl)cc2)cc1
- residual activity [1]: 69%
- residual activity [2]: 93%
- residual activity [3]: 82%
- residual activity [4]: 97%
- residual activity [5]: 83%
- residual activity [6]: 105%
- residual activity [7]: 88%
- residual activity [8]: 86%
- residual activity [9]: 84%
- residual activity [10]: 73%
